Experimental data published in the antibiotic and cytotoxicity screens of Wong et al. (2023).
The campaign covered roughly 39,000 compounds. About 3,300 (8.5%) were called active. The list comes from a sample in which actives are over-represented; it also holds similar structures and randomly drawn compounds.

System: HepG2
Assay: cytotoxicity call (relative viability < 0.9)
Settings: 10 µM

SMILES	cytotoxicity call
CC(C)C[C@@H]1NC(=O)[C@@H](C(C)C)NC(=O)[C@@H]2CCCN2C(=O)[C@@H](CC(=O)O)NC(=O)[C@@H](Cc2c[nH]c3ccccc23)NC1=O	inactive
COc1ccc(-c2cc(=O)c3c(OC)c(OC)c(OC)cc3o2)cc1OC	inactive
Cc1ccc(S(=O)(=O)N(C)C[C@H]2Oc3ccc(NC(=O)CCN4CCOCC4)cc3C(=O)N([C@@H](C)CO)C[C@@H]2C)cc1	active
C[C@@H]1CN([C@@H](C)CO)C(=O)c2cccc(NC(=O)C3CCOCC3)c2O[C@H]1CN(C)C(=O)Nc1ccc2c(c1)OCO2	inactive
CO[C@@H]1CN(C)C(=O)c2ccc(NC(=O)Nc3cccc(F)c3)cc2OC[C@@H](C)N(C(=O)Nc2cccc(F)c2)C[C@H]1C	inactive
C[C@H]1CN([C@@H](C)CO)C(=O)Cc2cc(NC(=O)Cc3cn(C)c4ccccc34)ccc2O[C@@H]1CN(C)Cc1ccc(Cl)c(Cl)c1	inactive
C[C@H]1CN([C@@H](C)CO)C(=O)c2cccc(NC(=O)NC3CCCCC3)c2O[C@@H]1CN(C)C(=O)Nc1ccc(C(F)(F)F)cc1	inactive
COc1cccc(S(=O)(=O)N(C)C[C@H]2Oc3ncc(C#CCC(C)C)cc3C(=O)N([C@H](C)CO)C[C@@H]2C)c1	active
COc1ccc(S(=O)(=O)N(C)C[C@@H]2OCCCC[C@@H](C)Oc3ccc(NC(=O)C4CCCCC4)cc3C(=O)N([C@H](C)CO)C[C@H]2C)cc1	active
C[C@H](CO)N1C[C@H](C)[C@H](CN(C)C(=O)Nc2ccccc2)OCCCC[C@H](C)Oc2ccc(NC(=O)Nc3ccc(C(F)(F)F)cc3)cc2C1=O	inactive
CC(C)NC(=O)N(C)C[C@@H]1Oc2ccc(NC(=O)CCCN(C)C)cc2C(=O)N([C@@H](C)CO)C[C@@H]1C	inactive
C[C@@H]1CN([C@H](C)CO)C(=O)c2cccc(NC(=O)Nc3cccc4ccccc34)c2O[C@@H]1CN(C)S(=O)(=O)c1ccc(F)cc1	inactive
C[C@H](CO)N1C[C@H](C)[C@H](CN(C)CC2CCCCC2)Oc2ccc(NC(=O)Nc3ccc(F)cc3)cc2C1=O	inactive
C[C@@H]1CCCCO[C@@H](CN(C)C(=O)Nc2ccc(C(F)(F)F)cc2)[C@@H](C)CN([C@H](C)CO)C(=O)c2cc(NS(=O)(=O)c3ccc(F)cc3)ccc2O1	active
C[C@@H]1CCCCO[C@H](CN(C)CC2CCCCC2)[C@H](C)CN([C@@H](C)CO)C(=O)c2cc(NS(=O)(=O)c3ccc(F)cc3)ccc2O1	inactive
C[C@@H]1CCCCO[C@@H](CN(C)S(=O)(=O)c2ccc(F)cc2)[C@@H](C)CN([C@H](C)CO)C(=O)c2cc(NS(C)(=O)=O)ccc2O1	inactive
COc1ccc(O)cc1	inactive
COc1ccc(S(=O)(=O)N(C)C[C@@H]2Oc3ccc(NC(=O)NC(C)C)cc3CC(=O)N([C@@H](C)CO)C[C@H]2C)cc1	inactive
Cc1ccc(-c2nc(-c3ccc(Cl)cc3)cs2)cc1F	inactive
COc1ccc(S(=O)(=O)N(C)C[C@H]2OCCCC[C@@H](C)Oc3ccc(NC(=O)Nc4ccc(C(F)(F)F)cc4)cc3C(=O)N([C@@H](C)CO)C[C@H]2C)cc1	active

SMILES	cytotoxicity call
Cc1ccc(S(=O)(=O)N[C@H](C(=O)NCCn2cc(-c3cccc(/C=C/C(=O)NO)c3)nn2)C(C)C)cc1	inactive
C[C@@H]1CN([C@H](C)CO)C(=O)Cc2cc(NC(=O)Nc3ccc(C(F)(F)F)cc3)ccc2O[C@H]1CN(C)Cc1ccc2c(c1)OCO2	inactive
N#CCOc1cccc2ccccc12	inactive
COCCNC(=O)C[C@H]1CC[C@@H]2[C@H](COC[C@H](O)CN2S(=O)(=O)c2ccccc2C)O1	inactive
CN1[C@@H]2Cn3c(ccc(-c4ccccc4)c3=O)[C@H]1[C@@H](C(=O)NCCCN1CCOCC1)[C@@H]2CO	inactive
C[C@@H]1CCCCO[C@H](CN(C)Cc2ccc(C(F)(F)F)cc2)[C@H](C)CN([C@@H](C)CO)C(=O)c2cc(NC(=O)CCCN(C)C)ccc2O1	active
C[C@H](CO)N1C[C@H](C)[C@@H](CN(C)S(=O)(=O)c2cn(C)cn2)Oc2ccc(NS(C)(=O)=O)cc2C1=O	inactive
COc1ccc(S(=O)(=O)Nc2cccc3c2O[C@@H](CN(C)Cc2ccc(Cl)c(Cl)c2)[C@H](C)CN([C@@H](C)CO)C3=O)cc1	inactive
C[C@H](CO)N1C[C@H](C)[C@H](CN(C)S(=O)(=O)c2ccc(F)cc2)Oc2c(NS(=O)(=O)c3ccc(F)cc3)cccc2C1=O	inactive
C[C@@H]1CCCCO[C@H](CN(C)C(=O)Nc2cccc3ccccc23)[C@@H](C)CN([C@H](C)CO)C(=O)c2cc(NC(=O)C3CCCCC3)ccc2O1	inactive
C[C@@H]1CN([C@H](C)CO)C(=O)CCCn2nncc2CO[C@@H]1CN(C)S(=O)(=O)c1ccc(Cl)cc1	inactive
C[C@@H]1CN([C@H](C)CO)C(=O)Cc2cc(NC(=O)NC3CCCCC3)ccc2O[C@@H]1CN(C)Cc1ccc(C(=O)Nc2ccccc2N)cc1	active
COc1ccc(CN(C)C[C@@H]2OCCCC[C@H](C)Oc3ccc(NC(=O)Nc4c(C)noc4C)cc3C(=O)N([C@@H](C)CO)C[C@H]2C)cc1	inactive
C[C@@H]1CN([C@H](C)CO)C(=O)CCCn2nncc2CO[C@@H]1CN(C)C(=O)Nc1ccnc(N2CCOCC2)c1	inactive
O=C(C[C@@H]1CC[C@H]2[C@@H](COC[C@H](O)CN2Cc2ccccc2F)O1)N[C@@H]1CCN(Cc2ccccc2)C1	inactive
CCC[C@@H](N[C@H]1CCS(=O)(=O)C1)C(=O)O	inactive
CSC(=N)NCCC[C@@H](N)C(=O)O	inactive
C=CCC[C@H](Cc1ccc(F)cc1)C(=O)OC[C@@H](Cc1c[nH]c2ccccc12)NC(=O)[C@H](CC=C)CC(=O)N(CCO)Cc1ccccc1	active
C[C@@H]1CN([C@@H](C)CO)C(=O)Cc2cc(NC(=O)Nc3ccc(F)cc3)ccc2O[C@@H]1CN(C)C(=O)Nc1ccc(C(F)(F)F)cc1	inactive
O=C(Nc1cccc([N+](=O)[O-])c1)C(=O)NC1CC1	inactive
